Among all 350,000 compounds or so, about 260 (0.074%) were called active. Roughly 8% stayed inconclusive and do not appear here. Calls follow the shape of the dose curve; as a rule, active = well fitted inhibition curve with a large enough effect; inconclusive = small, poorly fitted or top-dose-only effect; inactive = no such curve, though single readings can be large or run the other way. Only a selection was taken, and actives are over-represented in it overall.
What follows are compounds tested against Ferritin light chain (Equus caballus) (UniProt P02791) (assay: qHTS Assay for Identification of Novel General Anesthetics). Conditions: apoferritin/1-aminoanthracene competitive binding, fluorescence; series mostly up to 77.5 µM; activity change, negative = displacement: at the top concentration.
Ferritin light chain (Equus caballus), sequence (P02791 2-175 limits assumed): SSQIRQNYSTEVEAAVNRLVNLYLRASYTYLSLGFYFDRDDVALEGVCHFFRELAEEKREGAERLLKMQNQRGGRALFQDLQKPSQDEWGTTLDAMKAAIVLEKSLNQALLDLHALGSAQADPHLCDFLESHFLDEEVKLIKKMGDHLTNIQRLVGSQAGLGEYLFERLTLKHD
From the text: Source: NIH Chemical Genomics Center [NCGC]
Assay Submitter: Roderic Eckenhoff, University of Pennsylvania
Screening Center PI: Christopher P. Austin, NIH
Probe Development: NIH Chemical Genomics Center [NCGC]
Anesthetic development has remained a largely empirical process. There are growing concerns about the cognitive effects of known general anesthetics and acceleration of the onset of neurodegenerative disease. The compounds' toxicity and multiple specific binding targets in the mammalian brain [4] has made them less attractive as drug leads. In this assay, a GABAergic mimetic model system, apoferritin and a profluorescent 1-aminoanthracene ligand (1-AMA), was used to construct a competitive binding assay for identification of novel general anesthetics. The assay was validated for 1-AMA using other known anesthetics, such as isoflurane (CID:3763) and propofol (CID: 4943), [6].
[1] S.L. Bianchi, T. Tran, C. Liu, S. Lin, Y. Li, J.M. Keller, R.G. Eckenhoff, and M.F. Eckenhoff, Brain and behavior changes in 12-month-old Tg2576 and nontransgenic mice exposed to anesthetics. Neurobiol Aging 29 (2008) 1002-10.
[2] Z. Xie, Y. Dong, U. Maeda, R.D. Moir, W. Xia, D.J. Culley, G. Crosby, and R.E. Tanzi, The inhalation anesthetic isoflurane induces a vicious cycle of apoptosis and amyloid beta-protein accumulation. J Neurosci 27 (2007) 1247-54.
[3] P. Honegger, and J.M. Matthieu, Selective toxicity of the general anesthetic propofol for GABAergic neurons in rat brain cell cultures.
[4] M.F. Eckenhoff, K. Chan, and R.G. Eckenhoff, Multiple specific binding targets for inhaled anesthetics in the mammalian brain. J Pharmacol Exp Ther 300 (2002) 172-9.
[5] C.A. Butts, J. Xi, G. Brannigan, A.A. Saad, S.P. Venkatachalan, R.A. Pearce, M.L. Klein, R.G. Eckenhoff, and I.J. Dmochowski, Identification of a fluorescent general anesthetic, 1-aminoanthracene. Proc Natl Acad Sci U S A 106 (2009) 6501-6.
[6] W.A. Lea, J. Xi, A. Jadhav, L. Lu, C.P. Austin, A. Simeonov, and R.G. Eckenhoff, A high-throughput approach for identification of novel general anesthetics. PLoS One 4 (2009) e7150.
Three uL of reagents (free 1-AMA (50% saturated solution of 1-aminoanthracene
in PBS) in columns 3, 4 as negative control and 1-AMA/apoferritin mixture (10 uM horse-spleen apoferritin in 50% saturated 1-aminoanthracene in PBS) in columns 1, 2, 5-48) was dispensed into 1536-well Greiner black assay plates. Compounds (23 nL) were transferred via Kalypsys pintool equipped with 1,536-pin array (10 nL slotted pins, V&P Scientific, San Diego, CA). Titration of the positive control, propofol, were delivered via pin transfer from separate control plates to the 2nd column of each assay plate. The starting concentration of the control, dissolved in DMSO, was at 160 mM, followed by two-fold dilution points in duplicate, for a total of 16 concentrations. The plates were incubated for 10 min at room temperature, and then read on an EnVision HTS multilabel reader (Perkin-Elmer, Waltham, MA) (end point read, 3 min/plate) using Fura2 BFP excitation filter (380 nm, bandwidth 10 nm) and fluorescein emission filter (535 nm, bandwidth 25 nm) set. A LANCE/DELFIA dichroic mirror with a cutoff wavelength at 400 nm was used to maximize signal accuracy and strength. Vehicle-only plates, with DMSO being pin-transferred to the entire column 5-48 compound area, were inserted uniformly at the beginning and the end of each library in order to monitor for and record any shifts in the background. Activity was computed as the normalized fluorescence response relative to free 1-AMA and 1-AMA/apoferritin complex values. Concentration-effect relationships were derived by using curve fitting algorithms developed in-house (http://ncgc.nih.gov/pub/openhts/). A four parameter Hill equation was fitted to the concentration-response data by minimizing the residual error between the modeled and observed responses.
% is scaled to controls: 0 for no effect and ±100 for the full control effect; potency is read from the fitted curve at half-maximal effect.
Also: nearly all actives have a fitted effect of over 20% in size.

| Compound | activity change, negative = displacement | Potency |
| --- | --- | --- |
| CCCOc1ccc(C(=O)Nc2ccc3oc(-c4cccc(Cl)c4Cl)nc3c2)cc1 | 3.64% (inactive) | – |
| Cc1ccc(SCC(=O)Nc2ccc3oc(-c4ccccc4F)nc3c2)cc1 | -11.2% (inactive) | – |
| CCC(=O)N1c2ccccc2CC1C(=O)N1CCN(c2ccccc2F)CC1 (centres undefined) | -12.2% (inactive) | – |
| CC(C)c1ccc(S(=O)(=O)Nc2ccc(O)c(Sc3nc4ccccc4s3)c2)cc1 | -11.6% (inactive) | – |
| Cn1c(SCC(=O)N2CCCc3ccccc32)ncc(C(=O)Nc2ccc(F)cc2)c1=O | -15.9% (inactive) | – |
| CCOc1cc(C(=O)Nc2nnc3n2CCS3)cc(OCC)c1OCC | 3.04% (inactive) | – |
| Cc1ccc(NC(=O)CSc2nc3c([nH]c4ccccc43)c(=O)n2-c2ccccc2)c(C)c1 | -3.33% (inactive) | – |
| O=C(NCCCN1CCN(c2cccc(Cl)c2)CC1)c1nnc(Cc2ccc(F)cc2Cl)o1 | -1.63% (inactive) | – |
| CCOc1ccc(N(C)S(=O)(=O)c2cc(-c3cnc(C)o3)ccc2OC)cc1 | -4.52% (inactive) | – |
| Cc1ccc(S(=O)(=O)NCCc2nnc3ccc(SCc4cccnc4)nn23)cc1 | -11.4% (inactive) | – |
| Cc1c(Cl)cccc1-c1ccc(CNCCCSc2nnnn2C)o1 | -11.2% (inactive) | – |
| COc1ccc(OC)c(CCNC(=O)CCCn2c(=O)c3cccn3c3cccnc32)c1 | 10.6% (inactive) | – |
| COc1ccc(CNC(=O)Cc2coc3ccc(C(C)C)cc23)cc1 | 3.71% (inactive) | – |
| O=C(CCc1nc(CN2CCN(S(=O)(=O)c3ccc(Br)cc3)CC2)no1)N1CCCCC1 | -9.1% (inactive) | – |
| CCOc1ccc(N(CC)S(=O)(=O)N2CCCC(C(=O)NCc3ccc(SC)cc3)C2)cc1 (centres undefined) | 91.3% (inactive) | – |
| Cn1cc(S(=O)(=O)N2CCCCCC2)cc1C(=O)N1CCN(c2ccc(F)cc2)CC1 | -7.65% (inactive) | – |
| COc1ccc(N(CC(=O)NCCc2ccc(Cl)cc2)S(=O)(=O)c2c(C)nn(C)c2C)cc1 | -5.18% (inactive) | – |
| Cc1ccc(C)c(NC(=O)CSC2=Nc3ccccc3N=C(c3ccc(F)cc3)C2)c1 | -1.36% (inactive) | – |
| CCCn1c2ccccc2c2cnn(CC(=O)N(CC)c3cc(C)ccc3C)c(=O)c21 | -5.87% (inactive) | – |
| Cc1cc(C)cc(-n2ccnc2SCC(=O)Nc2nc3ccccc3s2)c1 | 60.5% (inactive) | – |
| CCc1cccc(C)c1NS(=O)(=O)c1ccc(-c2cc(C)no2)s1 | 3.74% (inactive) | – |
| Cc1cc(O)c(C(c2ccccc2)N2CCN(c3ccccc3F)CC2)c(=O)n1Cc1ccco1 (centres undefined) | -12.2% (inactive) | – |
| COC(=O)c1cc(OCC(=O)NC2CCCc3ccccc32)cc(C(=O)OC)c1 (centres undefined) | 0.832% (inactive) | – |
| COc1ccc(N2CCN(C(=O)C3CCCN(C(=O)c4cc5sccc5n4C)C3)CC2)cc1 (centres undefined) | 37% (inactive) | – |
| CCOc1ccc(-c2cc(C)n3nc(C(=O)Nc4ccc(C)c(C)c4)cc3n2)cc1 | -1.85% (inactive) | – |

| Compound | activity change, negative = displacement | Potency |
| --- | --- | --- |
| O=C(CSc1nccn1C1CCCC1)Nc1cc(C(F)(F)F)ccc1Cl | -7.55% (inactive) | – |
| Cc1nccn1CCCNC(=O)CC1C(=O)NCCN1Cc1ccc(Cl)c(F)c1 (centres undefined) | -5.87% (inactive) | – |
| Nc1ccc(C(=O)OCC(=O)NC2CCCc3ccccc32)cc1[N+](=O)[O-] (centres undefined) | – | 20 µM (active) |
| COc1ccc(CCNC(=O)CCCCn2c(=O)c3ccccc3n(Cc3ccccc3C)c2=O)cc1OC | 23.4% (inactive) | – |
| Cc1ccccc1C(=O)N(Cc1ccc(N(C)C)cc1)CC1CCCO1 (centres undefined) | -3.91% (inactive) | – |
| COc1ccc(-c2cn3c(C)c(C(=O)Nc4cc(C)cc(C)c4)sc3n2)cc1 | 1.93% (inactive) | – |
| COc1cc(OC)c(OC)cc1/C=C/c1nc2ccccc2c(=O)n1-c1ccc(Br)c(C)c1 | 7.26% (inactive) | – |
| CC(C)(C)OC(=O)NCCCCCC(=O)N/N=C/c1coc2ccccc2c1=O | 5.44% (inactive) | – |
| O=c1cc(-c2ccccc2)n2c(SCc3ccccc3)nnc2[nH]1 | 44% (inactive) | – |
| Cc1ccc(-c2cc(N)n(Cc3cccc(Cl)c3)n2)cc1 | -0.129% (inactive) | – |
| COc1ccc(CNC(=O)CCc2c(C)nn(-c3ccc(N4CCCC4)nn3)c2C)cc1 | -8.08% (inactive) | – |
| CCn1c(C)c(C)c2cc(C(=O)NCCc3cc(OC)ccc3OC)ccc21 | -2.71% (inactive) | – |
| COc1ccc(NC(=O)CSc2nccn2Cc2ccc3c(c2)OCO3)cc1 | -10.6% (inactive) | – |
| Cc1ccc(F)c(NC(=O)CCc2ccccc2)c1 | – | 12.6 µM (active) |
| Cc1ccc(CCNC(=O)c2ccc(CS(=O)(=O)Cc3cccc(C)c3)o2)cc1 | -18.4% (inactive) | – |
| O=C(CC1C(=O)NCCN1Cc1ccc(-c2ccccc2)cc1)NCC1CCOCC1 (centres undefined) | -9.06% (inactive) | – |
| CNC(=O)c1ccc(-c2nc(CN3CCc4ccccc43)c(C)o2)cc1 | -15.1% (inactive) | – |
| Cc1ccc2nc(CN3CCN(S(=O)(=O)c4ccc(C)c(C)c4)CC3)oc2c1 | -10.2% (inactive) | – |
| COc1ccc(NC(=O)CCN2CCN(CCO)CC2)cc1 | -5.78% (inactive) | – |
| Cc1cc(=O)[nH]c(SCC(=O)N2c3ccccc3CC2C)n1 (centres undefined) | – | 14.1 µM (active) |
| CC(=O)N1CCc2cc(S(=O)(=O)NC(Cc3ccccc3)C(=O)NCc3ccc(C)cc3)ccc21 (centres undefined) | -6.46% (inactive) | – |
| O=C(CN1c2ccccc2S(=O)(=O)c2ccccc21)Nc1cccc(C(F)(F)F)c1 | 8.17% (inactive) | – |
| O=C(CCc1nc(CN2CCN(S(=O)(=O)c3ccc(Cl)cc3)CC2)no1)N1CCCCC1 | 8.4% (inactive) | – |
| COc1cccc(Cn2c(SCc3ccc(C(=O)N4CCC(C)CC4)cc3)nc3ccncc32)c1 | 72.3% (inactive) | – |

— PubChem BioAssay AID485281 (National Center for Advancing Translational Sciences (NCATS), 2010)
